GLP-1R inv ag: acts as inverse agonist at human GLP-1 receptor; 410,000 tested, 1.6% active; Potency, µM (titrated, usually from 38.3 µM), usual class: inhibitors; HEK293 GLP-1R CRE-luciferase, luminescence, 24 h; GLP-1R form is constitutively active; also: nearly all actives have a fitted effect of over 55% in size
Target sequence (P43220 whole entry, looked up): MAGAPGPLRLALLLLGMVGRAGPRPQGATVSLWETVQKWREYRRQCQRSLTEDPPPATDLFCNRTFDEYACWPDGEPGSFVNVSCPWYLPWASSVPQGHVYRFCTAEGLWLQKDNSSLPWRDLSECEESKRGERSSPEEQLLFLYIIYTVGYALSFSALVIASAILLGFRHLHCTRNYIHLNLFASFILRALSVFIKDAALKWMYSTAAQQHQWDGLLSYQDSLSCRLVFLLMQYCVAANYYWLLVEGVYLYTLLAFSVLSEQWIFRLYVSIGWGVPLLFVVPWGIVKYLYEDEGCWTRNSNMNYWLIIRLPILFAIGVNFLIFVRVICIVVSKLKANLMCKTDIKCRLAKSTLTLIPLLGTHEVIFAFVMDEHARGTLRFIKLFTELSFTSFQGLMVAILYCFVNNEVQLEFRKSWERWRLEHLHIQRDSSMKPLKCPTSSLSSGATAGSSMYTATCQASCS
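Seeding at 200 cells/uL, 12 h culture, 24 hr compound treatment, then luciferase reagent and a luminescence read; cells are HEK293 stably expressing a constitutively active GLP-1R plus cAMP-responsive luciferase.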
Mito fusion act: blocks mitochondrial division or promotes mitochondrial fusion | S. cerevisiae fusion-defective mutant growth rescue, CellTiterGlo 48 h | Potency, µM (top dose mostly 46.1 µM), actives largely listed as activators | 320,000 tested, 0.23% active | AID 485298; also: nearly all actives have a fitted effect of over 45% in size
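Growth-rescue viability read-out: after 48 h at the non-permissive 37C in glycerol/ethanol YPEG, yeast mitochondrial fusion mutants are measured by CellTiterGlo luminescence; compounds (23 nl pinned per well) restoring growth score as division inhibitors or fusion activators.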
GLP1R cytotox: cytotoxicity counter-screen for GLP-1 receptor inverse agonists; HEK293 cAMP-luciferase reporter cells, luminescence, 24 h; Potency, µM (top dose mostly 38.3 µM), actives largely listed as inhibitors; 410,000 tested, 0.13% active;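 also: loss of luciferase light is scored as toxicity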
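Cells in DMEM/10% Nu serum/1% pen-strep, 1536-well format. Pre-incubated 12 h, dosed with 23 nL compound, incubated a further 24 h. Luciferase detection, 12 min at room temp, luminescence.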
GLP-1R agonist: agonists of human GLP-1 receptor. P43220. HEK293 GLP-1R CRE-luciferase, luminescence, 4-6 h; cells express a hypersensitive GLP-1R form. Potency, µM (doses to about 45.6 µM), actives largely listed as activators. 380,000 tested, 0.007% active. AID 624172
BRCA1 expr up: activators of BRCA1 expression | MCF7-BRCA1-FFLuc reporter, luminescence, 48 h; response scale: scaled: vehicle 0%, 10 µM genistein 100% | Potency, µM (series often up to 46.1 µM), most hits filed as activators | 380,000 tested, 1.1% active | AID 624202; also: nearly all actives have a fitted effect of over 80% in size
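Cells: MCF7-BRCA1-FFLuc, 2000/well. Exposure: 48 h, 37 °C, 5% CO2. Read: luminescence, 15 min post-substrate. Controls: genistein 10 microM (maximal activation), DMSO (neutral).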
A number is an active result; n = inactive; u = inconclusive; x = not tested or not shown. Shown are actives, neighbours in structure and some others; about 2.8% of the full set was active somewhere. Calls follow the shape of the dose curve; as a rule, active = well fitted curve in the direction sought with a large enough effect; inconclusive = small, poorly fitted or top-dose-only effect, or another doubt; inactive = no such curve, though single readings can be large; an effect the other way counts as inactive or inconclusive.

SMILES | GLP-1R inv ag | Mito fusion act | GLP1R cytotox | GLP-1R agonist | BRCA1 expr up
CCNC(=S)N/N=C/c1cccc(C)c1 | u | n | u | n | 10µM
CC(=O)Nc1ccccc1C | n | n | n | n | n
CCOC(=O)c1ccc(N2C(=O)c3[nH]nc(-c4ccc(C)cc4)c3C2c2cccc(F)c2)cc1 (centres undefined) | 10µM | x | n | n | n
O=C(Cc1ccc(Cl)c(Cl)c1)Nc1ccccc1N1CCCC1 | 10µM | n | n | n | n
COCCNC(=S)N/N=C(\C)c1ccc2cc(OC)ccc2c1 | u | n | 3.2µM | u | n
COCCNc1oc(-c2ccc(C)cc2)nc1C#N | n | n | n | n | u
NNc1ccc(Cl)c(C(=O)O)c1 | n | n | n | n | 11µM
CN1C(=O)[C@H]2[C@@H](/C=C/c3ccccc3)N3C(=O)CN(CCO)C(=O)[C@@]3(Cc3ccccc3)[C@H]2C1=O | n | n | n | n | n
CC(=O)N1c2ccc(C)cc2Sc2c1ccc1ccccc21 | n | x | n | u | n
O=C(Nc1ccccc1Cl)C1CCCN(c2ncnc3c2nc2n3CCCCC2)C1 (centres undefined) | 3.2µM | n | n | n | n
CCOC(=O)c1c(NC(=O)c2ccc(S(=O)(=O)N3CCC(C)CC3)cc2)sc2c1CCN(CC)C2 | u | x | n | n | n
CCOc1ccccc1-c1cnc(NC)cn1 | n | x | n | n | n
COC(=O)c1cc2c(n1S(=O)(=O)c1ccc(C)cc1)C(=O)C(=O)c1[nH]cc(C(=O)OCc3ccccc3)c1-2 | u | x | 3.98µM | n | n
CC(=O)NCCN=C(C)c1sc2ccccc2c1O | n | n | n | n | 13µM
CC1(C)CC(=O)c2sc(NC(=O)C(C)(C)C)nc2C1 | u | n | n | n | 7.9µM
COc1ccc(/C=N/Nc2ccccn2)c(OC)c1OC | n | n | n | n | 11µM
CCOc1ccc(C(=O)Nc2ccc3c(c2)OCCO3)cc1OC | n | n | n | n | 10µM
O=C(CNC(=O)c1ccccc1F)Nc1ccc2c(c1)CCC2 | n | n | n | n | 4µM
Cc1ccc(OCc2nc(-c3ccccc3)no2)cc1 | n | n | n | n | 8.91µM
CC(C)(C)c1nnc(NC(=S)Nc2ccccc2)s1 | n | n | u | n | 2.8µM
COC(=O)C1C(=O)C2=C(CC1C)NC(C)=C(C(=O)OCCOc1ccccc1)C2c1ccc(C)o1 (centres undefined) | 11µM | n | n | n | n
CCOc1ccc(C(=O)CCC(=O)N2CCN(c3ccc(O)cc3)CC2)cc1 | u | x | n | n | n
COc1cccc(Nc2nc(-c3cccs3)nc3ccccc23)c1 | 11µM | n | n | n | n
Cc1ccc(CSc2nnc(CCCCCNC(=O)OC(C)(C)C)o2)cc1 | u | n | n | n | n
CSc1ccccc1OCc1cc(C(=O)N2CCN(c3ncccn3)CC2)no1 | n | n | n | n | n
SMILES | GLP-1R inv ag | Mito fusion act | GLP1R cytotox | GLP-1R agonist | BRCA1 expr up
O=C(Cc1ccc(F)cc1)Nc1ccccc1N1CCCC1 | u | n | n | n | n
O=C(Cn1c(SCc2ccc(F)cc2)nc2cccnc21)Nc1ccccc1F | n | x | n | x | x
Cc1c(Nc2ncccc2C(=O)O)cccc1C(F)(F)F | n | n | n | n | n
Cc1ccc2c(c1)sc1nc(=O)n(-c3cccc(Cl)c3)c(=O)n12 | n | n | n | n | 1.41µM
CC(=O)C1=C(c2ccc(C)c(C)c2)N(C(C)=O)n2c(nnc2-c2ccc(Cl)cc2)S1 | n | x | n | x | x
O=C(N/N=C/c1cc([N+](=O)[O-])ccc1O)c1ccc(COc2ccc3c(c2)CCC3)o1 | n | n | u | n | n
O=C(CC(SCc1ccco1)c1ccc(O)cc1)c1cccs1 (centres undefined) | n | n | n | n | u
COC(=O)C1C(=O)c2c([nH]c(C(=O)OCCOC(C)C)c2C)CC1C (centres undefined) | n | n | n | n | n
